# Reference: PubChem BioAssay (EPA / NIEHS)
# Several values for one entry are separate records, joined by “and”; a condition that tells them apart may be missing. Equal entries are not always repeated. Results filed as inconclusive are left out. Where a structure was tested more than once in an assay, its records may differ in their call. Activity calls are given as the source filed them. The calls were made as follows, unless noted: active = hit-call score of the fitted dose curve at least 0.9, where 1 is the maximum; inconclusive = response in the unintended direction; inactive = score below 0.9.
# Columns and labels:
# [1] = molecular target: human Dopamine Transporter (DAT), SLC6A3 (gene 6531) (UniProt Q01959); assay: NVS_TR_hDAT: NovaScreen (NVS) Transporter Assay for human Dopamine Transporter (DAT) (AID 2283374);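 also: activity means loss of bound radioligand signal relative to DMSO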
# In short: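 Extracted human SLC6A3 protein incubated 1 h with radioligand and test chemical; bound fraction separated on filters and counted. Single 25 uM duplicate screen preceded concentration-response follow-up; positive and negative controls on every plate.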
# [2] = molecular target: human Norepinephrine Transporter (NET), SLC6A2 (gene 6530) (UniProt P23975); assay: NVS_TR_hNET: NovaScreen (NVS) Transporter Assay for human Norepinephrine Transporter (NET) (AID 2283377);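 also: cell-free membrane protein extracted from CHO cells expressing human NET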;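 as to AC50: displacement of radioligand from human NET seen as loss of scintillation signal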
# In short: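 In this cell-free binding screen, chemicals at 25 uM (duplicate) compete with a radioligand for CHO-derived human NET over 1 hour, with filter-based radiodetection.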
# [3] = molecular target: mouse Estrogen Receptor alpha (Era), Esr1 (gene 13982) (UniProt P19785); assay: NVS_NR_mERa: NovaScreen (NVS) Nuclear Receptor Binding Assay for mouse Estrogen Receptor alpha (Era) (AID 2283378);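 also: hit means loss of bound radioligand signal relative to DMSO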
# In short: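 Filter scintillation counts of bound radioligand, measured 18 h post-dose, gave the readout; decreased signal relative to DMSO controls indicated displacement from mouse Era. Primary screen ran in duplicate at 25 uM; active chemicals were retested across concentrations.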
# [4] = molecular target: Estrogen receptor beta (Homo sapiens) (UniProt Q92731); assay: OT_ER_ERbERb_1440: Odyssey Thera (OT) 24-hour HEK293T Protein-Complementation Assay for Estrogen Receptor-beta/-beta Homodimer (AID 2283380);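 also: fluorescence gain from ER beta LBD homodimer complementation read by laser scanning cytometry; scored as signal increase over DMSO baseline for both agonists and antagonists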
# In short: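 HEK293T cells stably expressing human ER-beta LBD (aa 310-547) PCA homodimer pair, dosed 24 h; formaldehyde-fixed, Draq5-stained. Readout: increase in nuclear (agonist) or nuclear plus cytoplasmic (antagonist) fluorescence intensity versus DMSO, gain-of-signal fitting.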
# [5] = molecular target: Estrogen receptor (Homo sapiens) (UniProt P03372); assay: OT_ERa_GFPERaERE_0480: Odyssey Thera (OT) 8-hour HeLa Transcription Induction Assay for Estrogen Receptor (AID 2283381; active = hit-call score of the fitted dose curve at least 0.9, where 1 is the maximum; inactive = score below 0.9)
# In short: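 An 8 h HeLa transcription-induction format with a GFP reporter under ERE control, read by fluorescence microscopy; single endpoint fitted positively with DMSO as baseline.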
# [6] = molecular target: Estrogen receptor (Homo sapiens) (UniProt P03372); assay: OT_ERa_GFPERaERE_0120: Odyssey Thera (OT) 2-hour HeLa Transcription Induction Assay for Estrogen Receptor (AID 2283382)
# In short: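 Two-hour compound treatment of HeLa cells preceded microscopy imaging of an inducible fluorescent reporter. Image-based quantification gave one endpoint, analysed for signal increase relative to DMSO controls.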
# [7] = molecular target: Retinoic acid receptor RXR-alpha (Homo sapiens) (UniProt P19793); assay: OT_NURR1_NURR1RXRa_0480: Odyssey Thera (OT) 8-hour HEK293T Protein Complementation Assay for Nurr1/retinoid X receptor (RXR) (AID 2283385)
# In short: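 Gain in fluorescent complementation signal over DMSO, measured 8 hours after chemical dosing of human kidney HEK293T cells, indicated enhanced Nurr1–RXRα association.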
# [8] = molecular target: Retinoic acid receptor RXR-alpha (Homo sapiens) (UniProt P19793); assay: OT_NURR1_NURR1RXRa_1440: Odyssey Thera (OT) 24-hour HEK293T Protein Complementation Assay for Nurr1/retinoid X receptor (RXR) (AID 2283386)
# In short: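 Cell-based binding reporter: HEK293T cells, 24 h exposure, fluorescence-detected fragment complementation, DMSO as baseline.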
# [9] = molecular target: Peroxisome proliferator-activated receptor gamma (Homo sapiens) (UniProt P37231); assay: OT_PPARg_PPARgSRC1_0480: Odyssey Thera (OT) 8-hour Protein-Complementation Assay for Peroxisome Proliferator-activated Receptor Gamma / SRC-1 Co-activator (AID 2283387);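 also: nuclear to cytoplasmic split Venus YFP fluorescence ratio reporting PPARg SRC-1 interaction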
# In short: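 Split-YFP (IFP1/IFP2) PPARg/SRC-1 reporter, HEK293T, 37 °C, 5% CO2; 8 h compound; formaldehyde fix + Draq5; high-content imaging, N/C ratio, ≥350 cells/image, positive direction vs DMSO.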
# [10] = molecular target: Peroxisome proliferator-activated receptor gamma (Homo sapiens) (UniProt P37231); assay: OT_PPARg_PPARgSRC1_1440: Odyssey Thera (OT) 24-hour Protein-Complementation Assay for Peroxisome Proliferator-activated Receptor Gamma/ SRC-1 Co-activator (AID 2283388);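 also: nuclear to cytoplasmic ratio of reconstituted Venus YFP fluorescence in fixed imaged cells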
# In short: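 Readout: nuclear-to-cytoplasmic 488 nm fluorescence ratio, ≥350 cells per image, 8 images per well, after 24 h compound exposure of HEK293T expressing PPARg/SRC-1 split-YFP fusions. Activity fitted in positive direction against DMSO.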
# [11] = CEETOX_H295R_11DCORT: CeeTox H295R High-throughput Steroidogenesis Assay for 11-Deoxycortisol (11DCORT) (AID 2283432; active = hit-call score of the fitted dose curve at least 0.9, where 1 is the maximum; inactive = score below 0.9); conditions: actives raise or lower the signal
# In short: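 Steroidogenesis in human H295R cells: 48 h chemical exposure after forskolin priming, 11-deoxycortisol measured by LC-MS/MS.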
# [12] = CEETOX_H295R_OHPREG: CeeTox H295R High-throughput Steroidogenesis Assay for OH-Pregnenolone (OHPREG) (AID 2283434; active = hit-call score of the fitted dose curve at least 0.9, where 1 is the maximum; inactive = score below 0.9); conditions: actives raise or lower the signal
# In short: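 Readout: HPLC-MS/MS of 17alpha-hydroxypregnenolone in medium after 48 h chemical exposure of H295R cells pretreated with forskolin. Values fitted bidirectionally relative to DMSO; chemicals reducing viability to 20–70% were retested after 10-fold dilution.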
# [13] = CEETOX_H295R_CORTIC: CeeTox H295R High-throughput Steroidogenesis Assay for Corticosterone (CORTIC) (AID 2283437; active = hit-call score of the fitted dose curve at least 0.9, where 1 is the maximum; inactive = score below 0.9;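 also: corticosterone secreted into medium quantified by mass spectrometry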); conditions: actives raise or lower the signal
# In short: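 Steps: seed H295R, adhere overnight; 10 uM forskolin 48 h; replace with chemical (0.1% DMSO) 48 h; extract medium with MTBE; quantify corticosterone by HPLC-MS/MS; score bidirectionally vs DMSO.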
# [14] = CEETOX_H295R_CORTISOL: CeeTox H295R High-throughput Steroidogenesis Assay for Cortisol (AID 2283438; active = hit-call score of the fitted dose curve at least 0.9, where 1 is the maximum; inactive = score below 0.9;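 also: cortisol secreted into medium quantified by LC-MS/MS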); conditions: actives raise or lower the signal
# In short: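 Steroidogenesis in H295R, per modified OECD 456: 48 h forskolin (10 uM), then 48 h exposure, 0.1% DMSO. Cortisol by extraction and tandem MS; viability by MTT (570/650 nm); cytotoxic chemicals diluted and re-tested.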
# [15] = CEETOX_H295R_DOC: CeeTox H295R High-throughput Steroidogenesis Assay for DOC (AID 2283439; active = hit-call score of the fitted dose curve at least 0.9, where 1 is the maximum; inactive = score below 0.9); conditions: actives raise or lower the signal
# In short: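 H295R, fsk 10 uM ×48 h pre, cmpd ×48 h (0.1% DMSO). Media → MTBE extr. → LC-MS/MS, DOC. Bidirectional fit vs DMSO; MTT viability same wells, re-test diluted if <70%.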
# [16] = molecular target: Agonist Androgen Response Element (ARE), AR (gene 367) (UniProt P10275); assay: OT_AR_ARELUC_AG_1440: Odyssey Thera (OT) 24-hour CHO-K1 Luciferase Assay for Agonist Androgen Response Element (ARE) (AID 2283379)
# In short: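 Luminescence increase above DMSO, read after a 24 h compound treatment of CHO-K1 cells expressing an androgen response element luciferase reporter, gives the single primary endpoint; concentration-response fitting used the positive direction.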
# [17] = molecular target: Bile acid receptor (Homo sapiens) (UniProt Q96RI1); assay: OT_FXR_FXRSRC1_0480: Odyssey Thera (OT) 8-hour HEK293T Protein-Complementation Assay for Farnesoid X receptor/SRC-1 Co-activator (AID 2283383)
# In short: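 Readings were taken 8 h after dosing HEK293T cells in a split-reporter complementation format pairing FXR with SRC-1. Increased fluorescence relative to DMSO-treated wells defined activity.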
# [18] = molecular target: Bile acid receptor (Homo sapiens) (UniProt Q96RI1); assay: OT_FXR_FXRSRC1_1440: Odyssey Thera (OT) 24-hour HEK293T Protein-Complementation Assay for Farnesoid X receptor/SRC-1 Co-activator (AID 2283384)
# In short: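 Single endpoint, analysed for increased fluorescence against DMSO controls. HEK293T cells carrying FXR and SRC-1 linked to complementary reporter halves were exposed to chemicals for 24 h before reading.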
# [19] = CEETOX_H295R_ANDR: CeeTox H295R High-throughput Steroidogenesis Assay for Androstenedione (ANDR) (AID 2283436; active = hit-call score of the fitted dose curve at least 0.9, where 1 is the maximum; inactive = score below 0.9;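 also: human H295R adrenal cells exposed for 48 h with androstenedione measured in medium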); conditions: actives raise or lower the signal
# In short: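 Steroidogenesis in H295R adrenal cells after 48 h dosing; androstenedione quantified by LC-MS/MS, with DMSO as negative control and baseline for bidirectional curve fitting.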
# Chain of Estrogen receptor (Homo sapiens) (P03372 whole entry, looked up): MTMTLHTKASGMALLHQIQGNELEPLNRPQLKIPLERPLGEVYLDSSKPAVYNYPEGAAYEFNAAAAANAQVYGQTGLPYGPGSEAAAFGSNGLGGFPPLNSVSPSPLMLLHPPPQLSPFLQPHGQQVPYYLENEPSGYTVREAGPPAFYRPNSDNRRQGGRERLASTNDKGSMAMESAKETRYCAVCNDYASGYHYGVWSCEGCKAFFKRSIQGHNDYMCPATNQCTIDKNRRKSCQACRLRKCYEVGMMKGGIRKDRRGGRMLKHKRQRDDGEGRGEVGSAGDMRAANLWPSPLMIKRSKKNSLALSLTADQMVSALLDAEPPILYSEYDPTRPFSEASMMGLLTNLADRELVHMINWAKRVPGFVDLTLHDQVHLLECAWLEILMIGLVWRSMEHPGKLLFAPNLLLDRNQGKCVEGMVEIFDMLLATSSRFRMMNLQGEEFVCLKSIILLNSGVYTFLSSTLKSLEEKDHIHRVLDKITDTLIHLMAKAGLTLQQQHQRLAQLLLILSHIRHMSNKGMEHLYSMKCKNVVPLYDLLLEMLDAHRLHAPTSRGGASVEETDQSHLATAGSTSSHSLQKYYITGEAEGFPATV
# Chain of Retinoic acid receptor RXR-alpha (Homo sapiens) (P19793 whole entry, looked up, the tested form may be a part): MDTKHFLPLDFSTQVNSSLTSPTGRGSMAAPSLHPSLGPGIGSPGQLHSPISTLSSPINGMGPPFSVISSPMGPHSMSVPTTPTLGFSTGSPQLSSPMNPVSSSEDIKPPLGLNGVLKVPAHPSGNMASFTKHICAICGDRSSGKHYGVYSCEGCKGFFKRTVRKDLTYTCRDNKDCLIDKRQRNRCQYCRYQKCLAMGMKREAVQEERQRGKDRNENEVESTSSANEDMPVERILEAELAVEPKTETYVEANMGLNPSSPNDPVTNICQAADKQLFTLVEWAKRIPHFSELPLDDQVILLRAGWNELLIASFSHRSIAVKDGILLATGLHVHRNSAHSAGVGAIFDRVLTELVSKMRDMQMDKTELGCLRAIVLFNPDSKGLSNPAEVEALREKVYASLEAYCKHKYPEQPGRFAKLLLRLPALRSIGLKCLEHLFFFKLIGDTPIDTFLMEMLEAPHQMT
# Chain of Bile acid receptor (Homo sapiens) (Q96RI1 whole entry, looked up): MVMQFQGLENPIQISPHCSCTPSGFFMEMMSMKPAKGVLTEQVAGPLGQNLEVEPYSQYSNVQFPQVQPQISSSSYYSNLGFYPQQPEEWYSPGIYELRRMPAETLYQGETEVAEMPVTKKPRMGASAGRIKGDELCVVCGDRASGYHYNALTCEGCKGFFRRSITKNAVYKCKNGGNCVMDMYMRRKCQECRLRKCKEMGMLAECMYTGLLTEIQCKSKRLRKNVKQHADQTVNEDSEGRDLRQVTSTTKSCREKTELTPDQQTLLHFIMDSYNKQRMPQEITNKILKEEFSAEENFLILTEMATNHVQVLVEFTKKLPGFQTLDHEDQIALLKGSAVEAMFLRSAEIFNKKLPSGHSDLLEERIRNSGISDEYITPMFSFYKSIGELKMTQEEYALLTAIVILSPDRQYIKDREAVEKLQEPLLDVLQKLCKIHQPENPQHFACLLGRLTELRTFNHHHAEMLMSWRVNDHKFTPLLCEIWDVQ
# Chain of human Norepinephrine Transporter (NET), SLC6A2 (gene 6530) (P23975 whole entry, looked up): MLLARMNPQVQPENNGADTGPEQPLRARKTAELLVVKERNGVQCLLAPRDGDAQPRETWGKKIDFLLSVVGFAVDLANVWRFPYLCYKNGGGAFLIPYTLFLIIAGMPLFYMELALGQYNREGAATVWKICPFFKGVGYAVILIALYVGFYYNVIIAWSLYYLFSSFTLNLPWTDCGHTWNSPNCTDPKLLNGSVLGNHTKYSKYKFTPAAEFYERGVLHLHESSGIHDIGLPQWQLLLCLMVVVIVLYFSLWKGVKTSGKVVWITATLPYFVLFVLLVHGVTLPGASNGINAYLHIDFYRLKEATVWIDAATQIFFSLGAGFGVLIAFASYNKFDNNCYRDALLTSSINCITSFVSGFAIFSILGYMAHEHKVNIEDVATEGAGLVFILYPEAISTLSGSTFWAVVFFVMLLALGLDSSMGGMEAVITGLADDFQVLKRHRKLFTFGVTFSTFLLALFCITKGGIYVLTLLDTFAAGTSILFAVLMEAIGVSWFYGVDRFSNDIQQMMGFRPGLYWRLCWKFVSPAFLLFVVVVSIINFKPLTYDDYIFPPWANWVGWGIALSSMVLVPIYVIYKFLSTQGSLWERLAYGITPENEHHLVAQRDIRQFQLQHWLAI
# Chain of human Dopamine Transporter (DAT), SLC6A3 (gene 6531) (Q01959 whole entry, looked up): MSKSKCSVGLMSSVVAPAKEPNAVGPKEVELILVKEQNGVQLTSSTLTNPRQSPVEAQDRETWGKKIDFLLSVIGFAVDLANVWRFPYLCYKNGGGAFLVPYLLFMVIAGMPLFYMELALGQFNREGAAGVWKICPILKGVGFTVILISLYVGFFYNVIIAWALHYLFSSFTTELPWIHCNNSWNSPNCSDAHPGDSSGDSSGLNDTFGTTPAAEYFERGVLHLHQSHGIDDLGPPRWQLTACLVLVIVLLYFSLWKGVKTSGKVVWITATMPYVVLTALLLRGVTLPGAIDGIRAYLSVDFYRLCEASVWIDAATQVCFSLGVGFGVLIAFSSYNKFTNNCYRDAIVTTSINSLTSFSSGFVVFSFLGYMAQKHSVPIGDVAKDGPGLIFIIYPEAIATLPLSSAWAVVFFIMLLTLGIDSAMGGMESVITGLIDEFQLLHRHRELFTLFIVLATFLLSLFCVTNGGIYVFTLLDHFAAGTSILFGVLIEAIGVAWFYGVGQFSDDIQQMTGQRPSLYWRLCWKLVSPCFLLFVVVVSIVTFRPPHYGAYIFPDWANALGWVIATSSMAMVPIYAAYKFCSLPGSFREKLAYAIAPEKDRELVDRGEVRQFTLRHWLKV
# Chain of Agonist Androgen Response Element (ARE), AR (gene 367) (P10275 whole entry, looked up): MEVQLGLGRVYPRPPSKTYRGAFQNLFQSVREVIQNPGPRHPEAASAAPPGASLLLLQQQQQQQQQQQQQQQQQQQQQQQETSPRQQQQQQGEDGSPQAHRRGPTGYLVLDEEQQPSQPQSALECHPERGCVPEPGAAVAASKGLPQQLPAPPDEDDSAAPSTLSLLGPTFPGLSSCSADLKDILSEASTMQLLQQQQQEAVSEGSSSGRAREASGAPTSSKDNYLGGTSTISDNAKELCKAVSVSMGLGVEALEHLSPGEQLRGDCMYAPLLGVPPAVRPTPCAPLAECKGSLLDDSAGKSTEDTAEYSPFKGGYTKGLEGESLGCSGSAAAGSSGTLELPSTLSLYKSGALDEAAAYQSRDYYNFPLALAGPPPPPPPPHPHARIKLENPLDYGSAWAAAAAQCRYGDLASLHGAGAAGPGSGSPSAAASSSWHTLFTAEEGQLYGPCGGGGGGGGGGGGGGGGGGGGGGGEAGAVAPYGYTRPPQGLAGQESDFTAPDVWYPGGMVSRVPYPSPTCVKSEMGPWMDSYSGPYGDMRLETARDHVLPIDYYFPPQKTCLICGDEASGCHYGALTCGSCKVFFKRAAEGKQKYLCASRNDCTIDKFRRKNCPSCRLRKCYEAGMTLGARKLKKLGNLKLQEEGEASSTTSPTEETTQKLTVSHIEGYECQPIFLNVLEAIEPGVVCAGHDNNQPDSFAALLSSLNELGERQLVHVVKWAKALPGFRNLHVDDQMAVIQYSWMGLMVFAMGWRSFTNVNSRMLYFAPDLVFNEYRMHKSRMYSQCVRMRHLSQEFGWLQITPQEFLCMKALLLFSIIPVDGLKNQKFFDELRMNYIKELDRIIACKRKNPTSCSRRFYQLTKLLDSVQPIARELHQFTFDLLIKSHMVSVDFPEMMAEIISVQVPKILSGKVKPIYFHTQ
# Chain of Estrogen receptor beta (Homo sapiens) (Q92731 whole entry, looked up, the tested form may be a part): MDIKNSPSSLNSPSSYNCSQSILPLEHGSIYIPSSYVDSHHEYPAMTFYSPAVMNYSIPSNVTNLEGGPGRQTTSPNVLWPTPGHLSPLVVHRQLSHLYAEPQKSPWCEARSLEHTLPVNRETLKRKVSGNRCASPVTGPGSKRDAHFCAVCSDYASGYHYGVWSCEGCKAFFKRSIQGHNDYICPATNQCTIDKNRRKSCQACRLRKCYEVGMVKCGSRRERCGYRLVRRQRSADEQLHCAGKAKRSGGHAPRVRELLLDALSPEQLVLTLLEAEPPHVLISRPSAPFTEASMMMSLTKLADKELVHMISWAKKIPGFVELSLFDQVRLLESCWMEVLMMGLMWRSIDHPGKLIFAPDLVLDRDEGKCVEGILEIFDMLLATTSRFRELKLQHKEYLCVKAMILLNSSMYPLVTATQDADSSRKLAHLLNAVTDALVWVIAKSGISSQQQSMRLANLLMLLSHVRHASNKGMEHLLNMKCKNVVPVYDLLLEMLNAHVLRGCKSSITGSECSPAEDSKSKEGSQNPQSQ
# Chain of Peroxisome proliferator-activated receptor gamma (Homo sapiens) (P37231 whole entry, looked up, the tested form may be a part): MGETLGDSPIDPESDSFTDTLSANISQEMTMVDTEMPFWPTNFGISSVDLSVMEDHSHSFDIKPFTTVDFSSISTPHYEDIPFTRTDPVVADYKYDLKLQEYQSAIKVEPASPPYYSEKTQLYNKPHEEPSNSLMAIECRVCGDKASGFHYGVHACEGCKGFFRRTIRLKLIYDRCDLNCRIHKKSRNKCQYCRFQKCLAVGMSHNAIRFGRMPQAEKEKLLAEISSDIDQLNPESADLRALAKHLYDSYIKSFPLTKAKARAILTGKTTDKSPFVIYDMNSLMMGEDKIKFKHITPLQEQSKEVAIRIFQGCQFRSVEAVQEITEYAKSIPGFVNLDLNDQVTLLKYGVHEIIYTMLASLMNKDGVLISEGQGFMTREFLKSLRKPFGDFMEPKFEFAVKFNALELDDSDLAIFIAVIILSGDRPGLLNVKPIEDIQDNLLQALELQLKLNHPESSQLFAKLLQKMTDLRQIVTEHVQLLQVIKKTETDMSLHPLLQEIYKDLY
smiles,measurement,setting,value
c1ccc(C(O[C@@H]2CCCN(CCc3ccc4c(c3)OCO4)C2)c2ccccc2)cc1,AC50,[1],0.063 µM (active)
same,AC50,[2],4.2 µM (active)
same,AC50,[3],25 µM (active)
same,AC50,[4],38.5 µM (active)
same,outcome,[5],inactive
same,outcome,[6],inactive
same,AC50,[7],89 µM (active)
same,outcome,[7],inactive
same,AC50,[8],77.7 µM (active) and 81.9 µM (active)
same,outcome,[9],inactive
same,outcome,[10],inactive
CCn1nc(C)c2c1C(=O)NCC(c1ccc(O)cc1)=N2,outcome,[1],inactive
same,outcome,[4],inactive
same,outcome,[5],inactive
same,outcome,[6],inactive
same,outcome,[7],inactive
same,AC50,[8],21.4 µM (active)
same,outcome,[8],inactive
same,outcome,[9],inactive
same,outcome,[10],inactive
same,outcome,[11],inactive
same,outcome,[12],inactive
same,outcome,[13],inactive
same,outcome,[14],inactive
same,AC50,[15],50 µM (active)
CCN(CC)C(=S)SSC(=S)N(CC)CC,AC50,[1],10.4 µM (active)
same,AC50,[2],0.344 µM (active)
same,outcome,[16],inactive
same,outcome,[4],inactive
same,AC50,[5],92.5 µM (active)
same,AC50,[6],77.7 µM (active)
same,outcome,[17],inactive
same,outcome,[18],inactive
same,outcome,[9],inactive
same,outcome,[10],inactive
same,outcome,[11],inactive
same,outcome,[12],inactive
same,outcome,[19],inactive
same,outcome,[13],inactive
same,outcome,[14],inactive
same,outcome,[15],inactive
COc1cc2c(c(OC)c1OC)-c1ccc(OC)c(=O)cc1[C@@H](NC(C)=O)CC2,outcome,[16],inactive
same,outcome,[4],inactive
same,outcome,[5],inactive
same,outcome,[6],inactive
same,AC50,[17],86.9 nM (active)
same,AC50,[18],0.03 µM (active)
same,AC50,[7],8.86 µM (active)
same,outcome,[7],inactive
same,AC50,[8],10.6 µM (active)
same,outcome,[8],inactive
same,outcome,[9],inactive
same,outcome,[10],inactive
same,outcome,[11],inactive
same,outcome,[12],inactive
same,outcome,[19],inactive
same,outcome,[13],inactive
same,outcome,[14],inactive
same,outcome,[15],inactive
COc1cc(C(C)C)c2c(c1)S(=O)(=O)N(COc1cc(=O)n3cccc(OCCN4CCCCC4)c3n1)C2=O,AC50,[1],2.87 µM (active)
same,AC50,[2],4.47 µM (active)
same,outcome,[16],inactive
same,AC50,[5],23.2 µM (active)
same,outcome,[6],inactive
same,outcome,[17],inactive
same,AC50,[18],19.3 µM (active)
same,AC50,[7],3.02 µM (active) and 4 µM (active)
same,AC50,[8],2.9 µM (active)
same,outcome,[8],inactive
same,outcome,[9],inactive
same,outcome,[10],inactive
Cc1nc(-c2ccccn2)ncc1C(=O)Nn1cc(C)c2cc(F)ccc21,outcome,[16],inactive
same,outcome,[4],inactive
same,outcome,[5],inactive
same,outcome,[6],inactive
same,outcome,[18],inactive
same,outcome,[8],inactive
same,outcome,[9],inactive
same,outcome,[10],inactive
c1ccc2cc3ccccc3cc2c1,AC50,[2],6.95 µM (active)
same,outcome,[4],inactive
same,outcome,[5],inactive
same,outcome,[6],inactive
same,outcome,[17],inactive
same,outcome,[18],inactive
same,outcome,[7],inactive
same,AC50,[8],72.7 µM (active)
same,outcome,[9],inactive
same,outcome,[10],inactive
O=C(O)c1cccc(C[C@@H]2COc3ccc(OCc4nc5cc(F)ccc5s4)cc3[C@@H]2O)c1,outcome,[2],inactive
same,outcome,[3],inactive
same,outcome,[4],inactive
same,outcome,[5],inactive
same,outcome,[6],inactive
same,outcome,[7],inactive
same,outcome,[8],inactive
